Screening results as filed in PubChem.
This is a sample that favours compounds with a hit; in the whole collection about 4.1% have one here.
ALR inh = blocks human ALR sulfhydryl oxidase activity. purified ALR, DTT oxidation, H2O2 HRP-luminol luminescence. inhibition, % (test concentration not listed). P55789. actives 3.8% (n = 290,000);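 active = mean replicate inhibition above about 79%, with every replicate also reaching it, limit read from the data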
HIV Env fusion = inhibitors of HIV Env-mediated cell fusion; HeLa-JRFL Env/CEM21 cell fusion, luciferase; inhibition, % at 12.3 µM; actives 1.1% (n = 360,000); AID 651610;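 active = mean replicate inhibition score of at least 50 and every replicate individually at or above 50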;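 note: 0% = plate neutral controls and 100% = maraviroc near 300 nM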
NSD2 HMT inh = inhibitors of human histone methyltransferase NSD2; inhibition, % at 12.5 µM; NSD2 peptide methylation, AlphaScreen, 120 min; O96028; actives 0.54% (n = 310,000); in the data active = inhibition above about 50%
PglD DTNB = PglD (C. jejuni) enzyme inhibition. purified PglD enzyme, DTNB colorimetric CoA detection. inhibition, % at 12.5 µM. actives 0.098% (n = 360,000). AID 602405; in the data active = inhibition above about 16%, passing the limit was not always enough
F508del corr = correctors of CFTR F508del function in bronchial epithelial cells. CFBE cells, YFP halide quenching; stimulated with forskolin plus potentiator P3; % fluorescence drop versus neutral controls. activity (quench increase), % at 7.58 µM. actives 0.36% (n = 350,000). AID 720511;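 active = mean added fluorescence quench of at least 8% versus neutral control, with both replicates also reaching 8%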;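 note: cells transiently co-express mutant CFTR-F508del with the halide-sensitive YFP; corrector assay measuring rescue of mutant channel to the surface after 24 h compound exposure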
Casp6 inh = inhibitors of human caspase-6; inhibition, % at 12.5 µM; actives 0.53% (n = 350,000); purified caspase-6, Z-VEID-R110 cleavage fluorescence; AID 686996; P55212;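 active = mean inhibition across replicates at least about 35%, with every replicate also reaching that limit, limit read from the data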;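 note: 0% = median of neutral control wells and 100% = no fluorescence left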
Target sequence (P55212 24-179 limits assumed): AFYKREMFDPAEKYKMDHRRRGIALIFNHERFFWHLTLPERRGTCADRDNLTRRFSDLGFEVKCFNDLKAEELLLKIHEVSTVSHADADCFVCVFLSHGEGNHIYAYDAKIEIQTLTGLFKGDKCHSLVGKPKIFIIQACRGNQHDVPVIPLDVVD
Target sequence (P55212 194-293 limits assumed): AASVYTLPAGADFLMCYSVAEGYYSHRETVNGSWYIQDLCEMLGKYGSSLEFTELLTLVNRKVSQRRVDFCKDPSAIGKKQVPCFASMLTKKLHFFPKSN
AlphaScreen art = counter-screen for NSD2 inhibitors: AlphaScreen artifacts; AC35, µM (doses to about 10 µM), for the others: at the highest dose activity change, negative = signal loss; AlphaScreen artifact counterscreen, preloaded methylated H4 peptide; shares compounds with NSD2 HMT inh; actives 9.4% (n = 1,500); call rule not given here
Numbers without * were called inactive; x = no result given; [ ] = remark or other dose.

SMILES | ALR inh | HIV Env fusion | NSD2 HMT inh | PglD DTNB | F508del corr | Casp6 inh | AlphaScreen art
Cc1cc(OCC(=O)Nc2ccccc2N2CCCCC2)ccc1C(C)C | -1 | 5 | 77* | x | -2 | -4 | -1%
Cn1c(COc2ccc(Cl)cc2)nnc1SCC(=O)NC1CCCCC1 | -2 | 20 | 51* | 3 | x | x | 1%
N[C@H]1CC[C@H](CCn2cc(C3CC3)nn2)O[C@@H]1CO | x | x | x | x | 5 | 0 | x
c1ccc(-c2cc(-c3ccccc3)n3ncnc3n2)cc1 | -26 | 11 | 50* | x | 0 | 3 | -1%
C[C@@H]1CN([C@@H](C)CO)S(=O)(=O)c2ccc(C#C[C@@H](C)O)cc2O[C@H]1CN(C)Cc1ccc(-c2ccccc2)cc1 | x | x | x | 3 | 5 | 0 | x
CCN1[C@H](C(=O)NCCc2cn(C)cn2)[C@@H](CO)[C@@H]2Cn3c(ccc(-c4ccncc4)c3=O)[C@@H]21 | x | x | x | 4 | 2 | -1 | x
O=C(C[C@H]1C[C@H]2c3cc(NC(=O)c4ccc5c(c4)OCO5)ccc3O[C@H]2[C@H](CO)O1)NCc1cccnc1 | x | -13[16.7 µM] | x | 2 | 0 | 1 | x
O=C(NCCCO)c1ccc2nc(-c3ccco3)c(-c3ccco3)nc2c1 | x | -4 | 107* | x | -2 | 55* | -2%
Oc1ccc(/C=N/Nc2cc(N3CCOCC3)nc(N3CCOCC3)n2)cc1O | 99* | 0 | 106* | x | x | 6 | -18%
CC(C)[n+]1ccn(C2=C([O-])c3ccccc3C(=O)/C2=N\S(=O)(=O)c2ccccc2)c1 | -24 | 17 | 96* | x | 1 | 35* | 4%
C[C@H](CO)N1C[C@H](C)[C@H](CN(C)S(=O)(=O)c2cn(C)cn2)Oc2ccc(NS(=O)(=O)c3cn(C)cn3)cc2C1=O | x | 15[16.7 µM] | x | x | -1 | x | x
COc1ccc(-c2nc(CS(=O)(=O)CC(=O)NCc3cccc(OC)c3OC)c(C)o2)cc1 | 0 | 6 | x | -2 | 2 | 1 | x
NC(=O)c1oc2ccc(Cl)cc2c1N | 48 | x | 95* | 6 | x | x | -2%
N#Cc1c(NC(=O)c2cccnc2)sc2c1CCC2 | 8 | -279 | 4 | 1 | x | x | x
COc1ccc(NC(=O)N[C@@H]2CC[C@H](CCn3cc(-c4ccccn4)nn3)O[C@H]2CO)cc1 | x | -9[16.7 µM] | x | -3 | 1 | -1 | x
O=C1C(Nc2cccc(O)c2)=C(N2CCCCC2)C(=O)c2ccccc21 | 10 | 9 | 64* | -6 | x | x | -13%
CCOc1ccc(S(=O)(=O)N2CCCC(C(=O)NCCN3CCOCC3)C2)cc1Cl (stereo unspecified) | -7 | -5 | 83* | -5 | -1 | 0 | 1%
CCN(CC)CCCN(Cc1cc2cc3c(cc2[nH]c1=O)OCO3)C(=S)NCCCN(C)C | 0 | 14 | 80* | -8 | 1 | -64 | -7%
Cc1ccc(/C=N/N2CCN(c3ccccc3)CC2)cc1 | -8 | -45 | -1 | x | -3 | 9 | x
CCCC#Cc1ccc([C@H]2[C@@H](CO)N3CCCCN(C(=O)NC4CCCC4)C[C@H]23)cc1 | x | x | x | 1 | -1 | -1 | x
CCN1[C@@H]2c3ccc(-c4cccc(OC)c4)c(=O)n3C[C@@H]2[C@@H](CO)[C@@H]1C(=O)N(C)C | x | x | x | 2 | -4 | -4 | x
O=C1C(NS(=O)(=O)c2ccc(Br)cc2)=C(N2CCCCC2)C(=O)c2ccccc21 | -2 | 23 | 58* | 1 | 2 | 2 | 2.4µM*
O=S(=O)(N[C@H]1CC[C@@H](CCn2cc(C3(O)CCCC3)nn2)O[C@@H]1CO)c1ccc(F)cc1 | x | -25[16.7 µM] | x | 1 | -3 | -1 | x
O=C(N/N=C/c1cc2c(cc1[N+](=O)[O-])OCO2)c1ccccn1 | -24 | x | 53* | 5 | -2 | 5 | -4%
COC(=O)C(C(C)=O)C1=C/C(=N\S(=O)(=O)c2ccc(C)cc2)c2ccccc2C1=O (stereo unspecified) | 15 | x | x | -5 | x | x | x
O=C(CC(=O)NCCc1ccccc1)NCCc1ccccc1 | -9 | 19 | 124* | 3 | -2 | -4 | -1%
